The values that follow come from PubChem BioAssay AID1347426 (Functional Genomics Laboratory (NCATS/FGL), 2020).

The whole screen tested about 31,000 sequences, of which about 1,400 (4.5%) were called active. Shown is part of a subset that was picked to be rich in actives. Values without a mark were called inactive.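 Rule for the calls: active = median seed-adjusted z-score above 1 or below -1; inactive = the rest.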

The experiment in a line: Novel Modifiers of Survival Motor Neuron (SMN) Protein: Gene Identification via Genome-wide siRNA Screen.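 Note: luminescence tracks full-length SMN protein made from the SMN2 reporter.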 As to conditions: HEK293T SMN2-luciferase reporter, siRNA knockdown, 72 h; actives lie on both sides. In short, it runs like this: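 Luciferase signal, proportional to full-length SMN made from an SMN2 cDNA reporter in stable HEK293T cells, was read 72 h after siRNA reverse transfection. Values were expressed as MAD scores after non-targeting-control normalization and log10 conversion; seed analysis flagged off-targets.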
A general note: Reporter assays use an easily measured gene product as a stand-in for the process of interest.
In the case of CCAUCAACAUCGCCCUGAATT against PLOD1, the median seed-adjusted z-score was 0.481.
With GCAAGUCGUGAAACUAUAATT against YEATS4, the median seed-adjusted z-score was 0.905.
Take AGAGCACCAGAAGACACAATT against GJC3: the median seed-adjusted z-score was -0.137.
Take GAAAGGCUUUGACCAAUCUTT against ZNF319: the median seed-adjusted z-score is 0.256.
Next, CUACAUUGCUGGGACUAAUTT against RRM1: -5.51 (active); GGACAACAUUUGACACCAATT against APOBEC2: 0.232; GGACUUUGCUGCCUAAAUUTT against PIP5K1A: 0.0924.
Next, GGAGAGUGGUGAUCGGAUATT against MYOM3: -0.012; GUUCCAUCCUGAUUCAAAUTT against PIGM: 1.36 (active).
Next, CACGGGAUAUGGAACGAAATT against CXCR7: -0.511.
Take GUAUCACUCUUAGAAUCCATT against GP1BA: the median seed-adjusted z-score was 0.0803.
Next, GAGUAGUUUAGAUAAGUUATT against SPAG9: 0.0795; GAAGCUCUACUCACAGUUUTT against GSTM2: -0.464; GGAUUUGCCUUACCACUAATT against PPP2R5C: 1.14 (active).
As for GCACCUUCCCAACCAUCAATT against GPX2, the figure is -0.21; as for GGAUUGAAAACAAACUCUATT against RET, -0.931.
Next, GGUCAACAAUGCUUAUGCATT against DHRS1: 0.
CAAAACUAGUAAUCCUUAUTT against CDK8: the median seed-adjusted z-score is -1.47 (active).
As for GGAGCCUAUCAUAACCUUATT against ZNF484, the figure is 0.2; as for GGCAGUACAUGUACGAUGATT against AGXT2L2, -0.0495.
Next, GCAUCACCAUUGCUUGGAATT against STAT5B: 0; GGAACUCUUUGCUGAAUUUTT against THOC4: -1.54 (active); GGCUCUCGUAUGUAACGUATT against USP24: 0.101.
Turning to GGCAGAGCCUGACCACUUUTT against LOC100137047-PLA2G4B, the median seed-adjusted z-score was -0.022.
As for GCAGUAGACUGAGCAGCAATT against TMTC4, the figure is -1.16 (active).
Next, CGUGUGAUCCAGAGACUUATT against KRT1: -0.362.
GAAUUAUGCUACUCGAGAATT against EIF3A: the median seed-adjusted z-score is -0.689.
Next, GGGAUGUAAUAACAGCAUUTT against GDE1: -0.256.
With CAAUCGUCCAAUGAUCUUATT against PCDHB1, the median seed-adjusted z-score was 0.342.
Turning to GCCAGAGUCCUGAUGCACATT against GPR31, the median seed-adjusted z-score is -0.0381.
Next, UCAGUUUGCUGAGAACGAATT against TCEB1: 1.08 (active); GAGUGAGAGCUGUAGAAAATT against CREB3: 0.0509; UCACAGUCACAUACAGAGATT against SNRPD3: -2.69 (active).
Next, GCACCAGGAUAUGUCUUAATT against YY1AP1: 0.0453.
As for GACUGACCAUACUGAUAUUTT against NPY5R, the figure is 0.213; as for GGCUAAUACUGGAAUUGCUTT against SLC38A2, -1.04 (active); as for GGAAAGUCCUGUUUGAUCATT against RHBDL3, 0.56.
As for GACUGGUUAUUACGUCUUATT against SYNJ1, the median seed-adjusted z-score is 0.
For the sequence CCCUGGUAGUCAAAAACGATT against PHKB, the median seed-adjusted z-score is -0.142.
Take GGUUUGCCCUUAUCUUGUATT against RDH10: the median seed-adjusted z-score is -0.28.
As for GCCUGUGAAUGUCCGAGAATT against AARSD1, the figure is -0.156.
Consider CGAUUCCAGCAGUAGCUCATT against AP3B2, for which the median seed-adjusted z-score was -2.45 (active).
As for GCAAUUGUCUGAUUAAUCATT against MB, the figure is 0.504; as for CACUCAACAUUACAGAUUUTT against ZNF514, 0.125.
Next, GCUUCAGAGUCAACGGACATT against MICB: 0.162; CGAAAACUGAUACACUUGATT against KSR2: -0.371.
Next, GCAAGUGACUGCUAUCAAUTT against GRIA2: -1.02 (active).
Turning to CAGUUGCCUAUAUCCUAUATT against TDRKH, the median seed-adjusted z-score was -0.434.
Consider GGCUUAUGGGUGUUCGGAUTT against POLK, for which the median seed-adjusted z-score was -0.102.
As for GAAUGGUGUGGAUCUCCUATT against ARPC5, the median seed-adjusted z-score is -0.479.
Next, GGCAUGACCUCAUCACAGUTT against RNASE7: 1.07 (active).
In the case of GCUGCUAUUUGAUAGACCATT against HNRNPM, the median seed-adjusted z-score is 0.499.
Next, CAACGACAGAACUAACAGATT against SENP6: -1.03 (active).
Next, CAAGAGCAAGCAAACCUAATT against OLR1: 0; CAGAAUAUAUGACAGGAAATT against YY1: 1.94 (active).
As to GAGCAAAUCAAAGAACUAATT against TSC22D1, the median seed-adjusted z-score was 0.
Next, AGGUGAUGUCGGUCGGAGATT against RAB24: 0.123; GUACUUUUGACAACAUUUATT against NAT13: 0; GAUCUGUGCUAUACUGACATT against EFTUD2: -1.25 (active).
Next, GGAGAGUGCUACAAGGUGATT against COL6A2: 0.0119.
Next, GCAGUGAUCUAGUCUCUUUTT against GLRX: -0.0561.
As to GCAUCACACUCACCAACUATT against GPR124, the median seed-adjusted z-score was 0.00658.
In the case of GCUCAUCCACUAUAACCAUTT against CA10, the median seed-adjusted z-score was 0.255.
As for GCAAAACCCUGGAAGGAUATT against KCTD11, the figure is 0.374; as for GAGCUAUAAUCAGACCUGUTT against ART5, -0.354.
For the sequence GCUGUACACCGGCAUCGUATT against SLC5A5, the median seed-adjusted z-score was 1.01 (active).
As for CCAACAAACUCACCAUACATT against KREMEN1, the figure is 0.
On to GCCCAGGAAAGAUAAGGCATT against PTH1R, for which the median seed-adjusted z-score was -0.521.
Turning to CGGCUUGAAUUUGAUCUAUTT against AASDHPPT, the median seed-adjusted z-score is 0.64.
As for GAUUCUUUUGAAAAAGUGATT against ZNF675, the figure is -0.343; as for GAAGCAGUGCCAAUGAACATT against TCEB2, 1.28 (active); as for GGAAGAGUCAUACAUCAAUTT against DDX55, 0.507.
Next, CAUUCGCUCUGGUACUUAUTT against CRYZ: -0.809; GCAGGCUAAUCGCAAUGAATT against ANXA13: -0.467; ACAAGCACCUAGACCAUGATT against ANGPTL4: 1.37 (active).
As to GAAGAUUGCUAAUGACAAUTT against GOT1, the median seed-adjusted z-score was 0.0103.
As for GUGUCGAGCUUGCAACUGUTT against LAMC2, the figure is -0.186; as for AGACCAUCCCUAACGGAUATT against PRELP, -0.0579; as for GCGGCAAGGGUUUCAAGCATT against FIZ1, 0.154.
Next, CCCUCCUCGUGGAACCAUATT against NEURL2: 1.39 (active).
Next, CGCCUGGUCUAUGAACUUUTT against SCARF1: -0.324; GAAUAAGAGCACAAGUAAATT against SERPINB13: 0.0593; CCGUCAUUGUCAACCGGAATT against SLC4A5: 1.3 (active).
GGUCAAACAAUGUCGCUUUTT against COPB2: the median seed-adjusted z-score was -0.61.
As for ACUUCAACGUGACCACAGATT against PNPLA6, the figure is 0.309; as for CAUCACCUGUAGAACCUGATT against PIAS2, -0.096; as for GAUAUUUGAUUGAUGUAGATT against DUSP11, -0.0184.
As for GAUAUGUAUUCAUACUAAUTT against SNX10, the figure is 0.391; as for GAUUCGUUCUUCUACAACUTT against PSMD2, -1.44 (active).
Next, GAGCUUCAACUAACAGGAATT against NUPL2: 0.134; CCAUCUCCUACAUCGCCGATT against APBA2: 1.66 (active); CGUUCCUAAGCUACAAGAATT against TMPRSS9: 0.106.
Consider GGAUGACAGUCUCAUUGCATT against GON4L, for which the median seed-adjusted z-score is 0.116.
Next, CAACAGCGAUUGGAAUGGATT against UGDH: 0.674.
As for CACUAGAAAUAACAAUGGATT against TMPRSS11D, the figure is -0.0643; as for GGACUACAGCGGACAAGGATT against WDR1, -0.457; as for GGAUGUUUCCUACCUAUAUTT against FOLR1, -1.31 (active).
Next, CCACAUCUCAAGUCCACUUTT against PPP1R1A: -0.529; CUAGGAGUCAAAGAAAAUATT against RNPS1: 0; GGUGAUUCAAGAUGCCCAATT against PXMP2: -0.444.
For CCCGGAGAAUUCUCAAUGATT against NENF, the median seed-adjusted z-score was -0.778.
For CCUCGAUUGUCUUCCGGAATT against UBA7, the median seed-adjusted z-score is 2.41 (active).
As for AGAUUAAGAUGUUCUACGATT against ADI1, the figure is 0.0593; as for CGAAGUUCACUAUCGAACATT against DNAH11, 0.104.
As for CGAGAAAUCCCACAAGCGATT against NOVA2, the figure is 0.
Next, GCAUCUCAUCGGAAGAGGATT against MAP3K12: -0.6; CAUUAUCGAUACUAUGUAATT against PSMD6: -1.03 (active).
For GCUAACUACCAAGUCCUAATT against SLC8A1, the median seed-adjusted z-score was 0.221.
CGUGAUUGACUAUGAGGAATT against GRM6: the median seed-adjusted z-score was -0.0544.
